# Compound activity: PubChem, several laboratories
# Most compounds without a hit are left out; they make up all but 1% or so of the library.
# EBV gp42 block – Epstein-Barr virus gp42 inhibitors, primary screen, biochemical, uHTS, fluorescence polarization | Fluorescence polarization binding assay, mP read-out | hit rate 0.42% among 220,000 | inhibition, % (tested at 21.74 µM) | Glycoprotein 42 (Epstein-Barr virus (strain AG876)), Q1HVG2; in the data active means inhibition above about 50%
# Target sequence (Q1HVG2 whole entry, looked up): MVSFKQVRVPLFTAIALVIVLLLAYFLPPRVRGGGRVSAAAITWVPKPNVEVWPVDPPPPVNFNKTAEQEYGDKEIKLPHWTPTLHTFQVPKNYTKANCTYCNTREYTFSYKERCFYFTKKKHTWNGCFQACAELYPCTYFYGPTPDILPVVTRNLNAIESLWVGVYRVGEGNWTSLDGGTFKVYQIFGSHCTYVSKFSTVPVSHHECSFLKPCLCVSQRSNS
# ZTA DNA inh – counter-screen for EBNA-1 inhibitors: inhibitors of Epstein-Barr virus ZTA; ZTA-DNA binding, fluorescence polarization; hit rate 0.15% among 320,000; inhibition, % at 11 µM; P03206; in the data active means inhibition above about 33%
# Target sequence (P03206 whole entry, looked up): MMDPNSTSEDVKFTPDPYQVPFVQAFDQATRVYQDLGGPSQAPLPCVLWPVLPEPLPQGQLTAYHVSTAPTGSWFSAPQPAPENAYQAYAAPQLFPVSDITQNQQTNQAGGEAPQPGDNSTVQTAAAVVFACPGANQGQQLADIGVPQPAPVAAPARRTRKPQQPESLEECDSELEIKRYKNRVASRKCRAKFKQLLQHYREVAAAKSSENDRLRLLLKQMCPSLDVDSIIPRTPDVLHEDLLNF
# EBNA-1 inhibitor – EBNA-1 DNA-binding inhibitors, primary screen, biochemical, fluorescence polarization; inhibition, % at 14.8 µM; hit rate 0.34% among 300,000; AID 1950, 2009; in the data active means inhibition above about 28%
# MEX-5 binding – MEX-5 zinc finger RNA-binding disruptors – biochemical, C. elegans, fluorescence polarization, MLPCN library, primary screen. hit rate 0.38% among 300,000. activity score (negative = inhibition of binding), % at 10 µM. MEX-5/FITC-TCR2 RNA binding; stronger effect = lower value. Zinc finger protein mex-5 (Caenorhabditis elegans), Q9XUB2;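 active means inhibition past about -25% in most replicates, and total fluorescence under double the plate's negative control median, limit read from the data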;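 further: 0% = DMSO and -100% = 5 µM competing unlabeled TCR2 RNA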
# Starred values were filed as active, the others as inactive; u = inconclusive; x = no result shown.
SMILES,EBV gp42 block,ZTA DNA inh,EBNA-1 inhibitor,MEX-5 binding
CS(=O)(=O)Nc1ccc(C(=O)Nc2ccccc2-c2ccccc2)cc1,x,8,7,-2
CCN1C(=O)[C@H]2[C@@H](c3ccc(OC)cc3)N3C(=O)CN(CCOC)C(=O)[C@@]3(C)[C@H]2C1=O,x,9,8,2
CCOC(=O)Cn1c(=O)c(-c2ccccc2N)nc2ccccc21,-11,10,-1,1
CC(=O)Oc1ccc2c(c1)O/C(=C\c1ccncc1)C2=O,77*,-1,-5,u
N#Cc1cc(C(=O)c2ccccc2O)cn(-c2nccs2)c1=O,51*,11,18,u
Cc1ccc(/C=C2/C(=O)c3ccc(C(=O)O)cc3C2=O)o1,-14,x,x,-26*
O=C(Nc1ccc(F)cc1F)Nc1ccc(F)cc1F,0,-3,6,-1
COc1cccc(F)c1C(=O)NC(=O)Nc1ccc2nc(C)oc2c1,27,-8,5,-31*
Cc1ccc(NC(=O)CCC(=O)N2CCN(S(=O)(=O)c3ccc(C)cc3)CC2)cc1,x,-2,x,x
COc1ccc(OC)c(C2=C/C(=C/c3ccccn3)C(=O)O2)c1,-32,-1,-9,-42*
Cc1cc(C(=O)NC(C)CCc2ccccc2)ccc1[N+](=O)[O-] (stereo not given),x,-2,4,0
COc1ccc2c3c([nH]c2c1)C1CC2C(CC(O)C(OC)C2C(=O)O)CN1CC3 (stereo not given),6,-2,-13,-35*
CCN(CC(=O)Nc1cc(S(=O)(=O)N2CCCCC2)ccc1C)Cc1ccccc1,x,5,-6,0
Cc1ccc(C)n1-c1ccc(C(=O)O)cc1,-7,50*,-8,-50*
CCOc1ccc2nc3cc(NCc4ccc(OC)cc4)ccc3c(N)c2c1,x,101*,13,-33*
O=C1N=c2ccccc2=C1c1sc(=O)[nH]c1O,-11,14,-10,-13
COc1ccccc1NC(=O)Cn1nnc(-c2ccccc2NC(=O)c2cccs2)n1,-4,-23,-7,-3
CCN(CC)c1ccc(/C=C2\CCC(/C=C(\C#N)C(=O)Nc3ccccc3F)=C2N2CCOCC2)cc1,-4,x,x,0
COc1ccc(NC(=O)N(CCc2ccccc2)Cc2cc3c(C)cc(C)cc3[nH]c2=O)cc1,59*,-14,-6,0
COc1ccc(CCC(=O)N2CCN(S(=O)(=O)c3ccc(OC(F)(F)F)cc3)CC2)cc1,x,15,x,x
COC(=O)CCCC1=CC2=CC(=O)C(C)(O)C(=O)C2=CO1 (stereo not given),x,-21,-4,-39*
CCNc1cccc2c1C(=O)N(C)C2=O,160*,14,-1,0
Cc1cc([N+](=O)[O-])ccc1NC(=O)CSc1nncn1-c1cccnc1,x,-26,3,-1
Cc1nc(-c2ccc(O)c(O)c2)cs1,-47,-9,6,-51*
CN1CCN(c2ccccc2/C=C2/C(=O)Nc3ccccc32)CC1,x,-6,4,-1
SMILES,EBV gp42 block,ZTA DNA inh,EBNA-1 inhibitor,MEX-5 binding
O=S(=O)(Nc1ccc(O)c2ccccc12)c1ccc(Br)cc1,x,-3,-8,-27*
N#Cc1cc(C(=O)c2cc(F)ccc2O)cn(-c2nccs2)c1=O,21,12,0,u
CCOC(=O)c1[nH]cnc1N=Nc1c(O)ccc2ccccc12,56*,6,27,-4
CN(CC(=O)Nc1ccc(Cl)c(C(F)(F)F)c1)C(=O)c1ccc2c(c1)NC(=O)CS2,x,4,x,x
O=C1/C(=C/c2ccco2)CCc2ccccc21,-4,-2,11,2
COC(=O)/C=C1\SC(=Nc2ccccc2)NC1=O,-14,-6,-8,3
C=CCSc1nnc(N2C(=O)C(O)=C(C(=O)c3ccco3)C2c2ccccc2F)s1 (stereo not given),x,7,-3,-35*
Cc1cccc(N=Nc2c(O)[nH]c3ccc(Br)cc23)c1,x,15,7,-33*
Cc1ccc(N2C(=O)[C@@H]3[C@H](C2=O)C2c4ccccc4C=CN2[C@@H]3C(=O)c2ccco2)cc1 (stereo not given in full),54*,x,x,x
CCCCC1=CC2=C(c3ccco3)C(=O)C(C)(OC(=O)c3ccc(OC)cc3)C(=O)C2=CN1Cc1ccccc1 (stereo not given),52*,-16,-9,-8
Cc1ncc(CN2CCC(C(=O)Nc3ccc(Oc4cccnc4)cc3)CC2)cn1,x,1,6,2
CC(=O)Nc1ccc(N(C(=O)c2ccccn2)C(C(=O)NC2CCCCC2)c2ccc(F)cc2)cc1 (stereo not given),x,-3,-4,-1
Cc1ccc(N(CC(=O)Nc2ccc(-c3nc4ccc(C)cc4s3)cc2)S(C)(=O)=O)cc1,-25,27,0,-2
Oc1ccc(/C=N/N2CCOCC2)c(O)c1O,-16,8,-9,-47*
CC(C)(O)C#Cc1ccc(CN2CCCC(CNC(=O)c3ccco3)C2)cc1 (stereo not given),x,-5,-7,7
Cc1ccc(S(=O)(=O)Nc2cccc(C(=O)NCC3(N4CCCCC4)CCCCC3)c2)cc1F,x,6,-2,-2
Cn1cc(/C=C2\SC(=S)N(NC(=O)c3ccccc3)C2=O)c2ccccc21,89*,14,12,4
Cc1ccc(-c2nn(-c3ccccc3)cc2/C=C/C(=O)O)o1,-1,-21,-11,-1
CCN(CC)C(=O)c1sc2nc(-c3cccs3)cc(-c3ccc(Cl)cc3)c2c1N,86*,-12,-6,1
Cc1ccc(N=Cc2ccc(N(C)C)cc2)cc1,-15,2,8,-5
CSC1=NSC2=NC(=O)/C(=C/c3coc4ccc(O)cc4c3=O)C(=N)N12,63*,12,7,u
CC(=O)N=c1c(C#N)cc2c(=O)n3cccc(C)c3nc2n1CCCOC(C)C,2,-2,-3,-26*
COc1ccc(OC)c(-c2cc(C(=O)NCc3ccc(Cl)cc3)no2)c1,4,21,30*,-1
CC(=O)Nc1ccc(N2CCc3c(C)c(C#N)c4nc5ccccc5n4c32)cc1,59*,17,4,-14
COc1ccc(/C=C/C(=O)c2c(C)cc(C)[nH]c2=O)c2ccccc12,x,17,3,-28*
SMILES,EBV gp42 block,ZTA DNA inh,EBNA-1 inhibitor,MEX-5 binding
O=C1C2CC=C(Cl)CC2C(=O)N1CC1OCCc2ccccc21 (stereo not given),5,18,0,-7
CC1CCCN(C(=O)NC2CC(=O)N(c3ccc4c(c3)OCCO4)C2)C1 (stereo not given),x,9,15,-2
CCc1c(C)nc(SCC(=O)NNC(=O)c2ccco2)[nH]c1=O,x,17,1,-37*
O=C(c1cccc(-c2ccccc2F)c1)N1CC[C@@H](N2CCC(O)CC2)[C@H](O)C1,x,11,19,0
CCC(NC(C)C)C(O)c1ccc(O)c(O)c1 (stereo not given),2,-6,-3,-29*
CCCn1c(SCC(=O)Nc2cc(S(=O)(=O)N3CCCCC3)ccc2C)n[nH]c1=O,x,-1,x,x
CCOc1cc(/C=C2/C(=O)ON=C2C)ccc1OCc1ccccc1,-10,3,2,0
